Test results taken from PubChem BioAssay (Tox21).
Inconclusive results are not listed. Calls of active or inactive are those of the source. Unless noted, the call rests on the fitted dose curve; in most records, active means well fitted curve in the direction sought with a large enough effect in the repeat runs; inconclusive means weak or mixed curves; inactive means no such curve, though single readings can be large; an effect the other way counts as inactive or inconclusive.

Assays:
[1] = qHTS assay to identify small molecule agonists of the estrogen related receptor (ERR) signaling pathway from Tox21 library (AID 1224849; calls by dose curve; further: nearly all actives have a fitted effect of over 15% in size)
In short: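 Tox21 compounds tested for ERR agonism in an NTP reporter cell line: 18 h treatment at 37 C, then ONE-Glo luminescence.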

[2] = qHTS RealTime-Glo MT Cell Viability Assay in HepG2 cells - 24 hour (AID 1224867); further: nearly all actives have a fitted effect of over 50% in size
In short: (§1)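 HepG2 suspension premixed with RealTime-Glo reagents is plated at 600 cells per well and left 5 h at 37 C/5% CO2. Compounds in DMSO then go in, and bioluminescence reflecting viable cell number is recorded over 40 h.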

[3] = A CellTox Green Cytotoxicity Assay to monitor cytotoxicity in HEK293 cells - 0 hour (AID 1224869); further: nearly all actives have a fitted effect of over 50% in size
In short: (§2)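 Tox21 screen in HEK293: membrane-impermeant cyanine dye fluoresces on binding dead-cell DNA; compound pinned 5 h post-seeding, plates held at 37 C, signal read repeatedly through 40 h.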

[4] = A CellTox Green Cytotoxicity Assay to monitor cytotoxicity in HEK293 cells - 40 hour (AID 1224871); further: nearly all actives have a fitted effect of over 45% in size
In short: as §2

[5] = qHTS RealTime-Glo MT Cell Viability Assay in HEK293 cells - 16 hour (AID 1224872); further: top concentration of the series differs between compounds; nearly all actives have a fitted effect of over 50% in size
In short: (§3)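 Reads taken at 0, 8, 16, 24, 32 and 40 h from the same wells. HEK293 cells (600/well) carried RealTime-Glo reagents from seeding, with compound added after a 5 h settle at 37 C.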

[6] = qHTS RealTime-Glo MT Cell Viability Assay in HepG2 cells - 8 hour (AID 1224873); further: nearly all actives have a fitted effect of over 55% in size
In short: (§4)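 Real-time viability: cells seeded at 600 per well together with NanoLuc and cell-permeant prosubstrate, compounds added after 5 h incubation. Luminescence tracked at 0, 8, 16, 24, 32 and 40 h of exposure.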

[7] = A CellTox Green Cytotoxicity Assay to monitor cytotoxicity in HEK293 cells - 24 hour (AID 1224875); further: series mostly up to about 77 µM; nearly all actives have a fitted effect of over 45% in size
In short: as §2

[8] = A CellTox Green Cytotoxicity Assay to monitor cytotoxicity in HepG2 cells - 16 hour (AID 1224876); further: nearly all actives have a fitted effect of over 45% in size
In short: (§5)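 Measurements at 0, 8, 16, 24, 32 and 40 h of treatment captured CellTox Green fluorescence in HepG2 cells that had been co-plated with reagent and preincubated 5 h at 37 C/5% CO2.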

[9] = qHTS RealTime-Glo MT Cell Viability Assay in HepG2 cells - 32 hour (AID 1224877); further: nearly all actives have a fitted effect of over 55% in size
In short: as §1

[10] = A CellTox Green Cytotoxicity Assay to monitor cytotoxicity in HepG2 cells - 24 hour (AID 1224878); further: nearly all actives have a fitted effect of over 45% in size
In short: as §5

[11] = A CellTox Green Cytotoxicity Assay to monitor cytotoxicity in HepG2 cells - 40 hour (AID 1224879); further: nearly all actives have a fitted effect of over 40% in size
In short: as §5

[12] = qHTS RealTime-Glo MT Cell Viability Assay in HEK293 cells - 0 hour (AID 1224880)
In short: (§6)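 HEK293 + NanoLuc + prosubstrate, 600 cells/well; 5 h, 37 C/5% CO2; compound 23 nL in DMSO by pintool; 37 C; luminescence read at 0, 8, 16, 24, 32 and 40 h time points.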

[13] = A CellTox Green Cytotoxicity Assay to monitor cytotoxicity in HEK293 cells - 32 hour (AID 1224881); further: nearly all actives have a fitted effect of over 40% in size
In short: as §2

[14] = A CellTox Green Cytotoxicity Assay to monitor cytotoxicity in HepG2 cells - 0 hour (AID 1224882); further: nearly all actives have a fitted effect of over 35% in size
In short: as §5

[15] = A CellTox Green Cytotoxicity Assay to monitor cytotoxicity in HepG2 cells - 32 hour (AID 1224883); further: nearly all actives have a fitted effect of over 50% in size
In short: as §5

[16] = A CellTox Green Cytotoxicity Assay to monitor cytotoxicity in HEK293 cells - 8 hour (AID 1224884); further: nearly all actives have a fitted effect of over 35% in size
In short: as §2

[17] = qHTS RealTime-Glo MT Cell Viability Assay in HepG2 cells - 16 hour (AID 1224885); further: nearly all actives have a fitted effect of over 50% in size
In short: as §1

[18] = qHTS RealTime-Glo MT Cell Viability Assay in HEK293 cells - 32 hour (AID 1224868)
In short: as §3

[19] = qHTS RealTime-Glo MT Cell Viability Assay in HepG2 cells - 40 hour (AID 1224870); further: nearly all actives have a fitted effect of over 50% in size
In short: as §4

[20] = qHTS RealTime-Glo MT Cell Viability Assay in HEK293 cells - 40 hour (AID 1224874); conditions: RealTime-Glo luminescence; max response: active compounds read low; further: nearly all actives have a fitted effect of over 50% in size
In short: as §6
On the % scale 0 is the no-effect control and ±100 the full control effect.

Cc1cccc(NC(=S)N(C)C)c1
inactive: outcome [1] | outcome [2] | Potency [3] | Potency [4] | Potency [5] | outcome [6] | Potency [7] | Potency [8] | outcome [9] | Potency [10] | Potency [11] | outcome [12] | Potency [13] | Potency [14] | Potency [15] | Potency [16] | outcome [17]

Cn1c(=O)c2c(ncn2CC2OCCO2)n(C)c1=O
inactive: outcome [1] | outcome [2] | Potency [18] | outcome [19] | Potency [4] | Potency [5] | outcome [6] | max response [20] 7.08% | Potency [7] | Potency [8] | outcome [9] | Potency [10] | Potency [11] | outcome [12] | Potency [13] | Potency [15] | Potency [16] | outcome [17]

CCC(C)(C)C1CCC(=O)CC1
inactive: outcome [1] | outcome [2] | Potency [18] | Potency [3] | Potency [4] | Potency [5] | outcome [6] | max response [20] 7.65% | Potency [7] | Potency [8] | outcome [9] | Potency [10] | Potency [11] | outcome [12] | Potency [13] | Potency [14] | Potency [15] | Potency [16] | outcome [17]

CCC1COC(=O)O1 (stereo not drawn)
inactive: outcome [1] | outcome [2] | Potency [18] | outcome [19] | Potency [4] | Potency [5] | outcome [6] | max response [20] -0.285% | Potency [7] | Potency [8] | outcome [9] | Potency [10] | Potency [11] | outcome [12] | Potency [13] | Potency [14] | Potency [15] | Potency [16] | outcome [17]

CC(=O)OC[C@H]1O[C@@H](OC(C)=O)[C@H](OC(C)=O)[C@@H]1OC(C)=O
inactive: outcome [1] | Potency [18] | outcome [19] | Potency [4] | Potency [5] | outcome [6] | max response [20] 5.33% | Potency [7] | Potency [8] | outcome [9] | Potency [10] | Potency [11] | outcome [12] | Potency [13] | Potency [14] | Potency [15] | Potency [16] | outcome [17]

O=C(c1ccc2c(c1)C(=O)OC2=O)c1ccc2c(c1)C(=O)OC2=O
inactive: outcome [2] | Potency [18] | Potency [3] | outcome [19] | Potency [4] | Potency [5] | outcome [6] | max response [20] -1.77% | Potency [7] | Potency [8] | outcome [9] | Potency [10] | Potency [11] | outcome [12] | Potency [13] | Potency [14] | Potency [15] | Potency [16] | outcome [17]

Cc1ccc2c(c1)c1c3n2CCNC3CCC1 (stereo not drawn)
inactive: outcome [2] | Potency [18] | Potency [3] | outcome [19] | Potency [4] | Potency [5] | outcome [6] | max response [20] 0.813% | Potency [7] | Potency [8] | outcome [9] | Potency [10] | Potency [11] | outcome [12] | Potency [13] | Potency [14] | Potency [15] | Potency [16] | outcome [17]

C=C[Si](C)(C)O[Si](C)(C)C=C
inactive: outcome [2] | Potency [18] | Potency [3] | outcome [19] | Potency [4] | Potency [5] | outcome [6] | max response [20] -1.44% | Potency [7] | Potency [8] | outcome [9] | Potency [10] | Potency [11] | outcome [12] | Potency [13] | Potency [14] | Potency [15] | Potency [16] | outcome [17]

C[N+](C)(C)CC(O)CCl (stereo not drawn)
inactive: outcome [2] | Potency [18] | Potency [3] | outcome [19] | Potency [4] | Potency [5] | outcome [6] | max response [20] -4.6% | Potency [7] | Potency [8] | outcome [9] | Potency [10] | Potency [11] | outcome [12] | Potency [13] | Potency [14] | Potency [15] | Potency [16] | outcome [17]

c1ccccc1
inactive: outcome [1] | Potency [18] | outcome [19] | Potency [4] | Potency [5] | outcome [6] | max response [20] -3.11% | Potency [7] | Potency [8] | outcome [9] | Potency [10] | Potency [11] | outcome [12] | Potency [13] | Potency [14] | Potency [15] | Potency [16] | outcome [17]

O=C(COCCOCCOCC(=O)Nc1c(I)cc(I)c(C(=O)O)c1I)Nc1c(I)cc(I)c(C(=O)O)c1I
inactive: outcome [1] | outcome [2] | outcome [19] | Potency [5] | outcome [6] | max response [20] 3.14% | Potency [8] | outcome [9] | Potency [10] | Potency [11] | outcome [12] | Potency [14] | Potency [15] | Potency [16] | outcome [17]

C=C(C)[C@@H]1CC[C@@H](C)C[C@@H]1O
inactive: outcome [2] | Potency [18] | Potency [3] | outcome [19] | Potency [4] | Potency [5] | outcome [6] | max response [20] 0.357% | Potency [7] | Potency [8] | outcome [9] | Potency [10] | Potency [11] | outcome [12] | Potency [13] | Potency [14] | Potency [15] | Potency [16] | outcome [17]

CCCCC[Si](OCC)(OCC)OCC
inactive: outcome [2] | Potency [18] | Potency [3] | outcome [19] | Potency [4] | Potency [5] | outcome [6] | max response [20] -19.8% | Potency [7] | Potency [8] | outcome [9] | Potency [10] | Potency [11] | outcome [12] | Potency [13] | Potency [14] | Potency [15] | Potency [16] | outcome [17]
